From the supplement of paper PMC6555819 come the findings set out here.

For this experiment, the system named is VDR:RXRa (NR concentration 270 nM, RXRa partner concentration 90 nM). In words: PBM binding z-score (relative to random genomic background probes); higher = stronger binding; sequences stand for … in GC…GCGATTGACAGCGTAGAATGAAGG
The method, then:
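Protein-binding microarray (Agilent 4x180K custom design, double-stranded 60-nt probes: 5' GC cap, 34-nt variable region, 24-nt constant primer region; full probe sequence given). Purified or IVT nuclear receptor:RXRα heterodimers (3:1 NR:RXRα, mostly 270:90 nM) or homodimers were incubated for 1 h in PBS with 2% milk and no ligand, then detected with Alexa488 antibodies. Fluorescence from o1-orientation probes (~5 replicates averaged) was converted to z-scores against 500 random hg19 background probes. Variable regions are seed direct-repeat (DR0–DR5) sites, all their single-nucleotide variants and half-site ablations.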
CCTACTGGGCCAAGGTCATTGATCAGTCAAAGCA registered a PBM binding z-score of 3.15.

CAAACTAGGTCAAAGGTCGAAGTCGAGCCAACCA came in with a PBM binding z-score of 5.03.

ATATGTAGGTTATCGGGACATTCAGTTTGCGCAT registered a PBM binding z-score of 1.04.

With CCTATTAGTTGACCATAAGGGCACCCGAAGCTCG, the PBM binding z-score came out at 1.09.

AGAACGAGGGCACGCTTAGTTGATAGCAGAGTAG had a PBM binding z-score of 1.19.

CCTCCTAGGTCAATGGTCAGCTAAAGCAGCTCGC: the PBM binding z-score is 1.29.

Sequence TCGAGTAGGTTAGTCGGGGCATACAGCCAACATA had a PBM binding z-score of 1.74.

GCTGCTAGGTCAACGGATGGTCAGCTAAAGCTCG: the PBM binding z-score amounted to 0.92.

Sequence CTACCAAGGTGAACAATGTCGTTGATTACTATTC had a PBM binding z-score of 1.37.

On to ATATGTAGGTTGGCTGGGGTCATTCAGACTAGGC, for which the PBM binding z-score came to 5.67.

The sequence GCTCGTTGGTCAGTAAAAGGTCACACACCGGTCG had a PBM binding z-score of 4.26.

Regarding AGGCAAAGTTCATCTAGGTAACGTAAGATATGCT, the PBM binding z-score came to 4.86.

CCTATTATTTGACCATAAGGGCAACCGAAGCTCG had a PBM binding z-score of 1.28.

With CAAACTAGGTAAAGAGGTCAAAGTCCGCTTCCCG, the PBM binding z-score worked out at 4.92.

On to ATCGAAAGGCCGACGAGGTGAGTATACACCGTTT, for which the PBM binding z-score was determined as 0.176.

Sequence CAGACTGGGGCAAGGTTACCATAACGCACAGCCA came in with a PBM binding z-score of 0.28.

Consider AGAATGAGGTTACCAAAGATCTGGGAAACGCTTG, for which the PBM binding z-score was found to be 0.954.

With GCTGCTAGGTCAACTGATGTTCAGCTAAAGCTCG, the PBM binding z-score stood at 1.61.

Regarding TCATGTAGGTAAATGCTAGGTGAAAGTCCGATCT, the PBM binding z-score was found to be 0.587.

As for CCGACTGGGGTAAAGGTTACCATACTCAGTACGA, the PBM binding z-score came out at 1.18.

For TCATATAGGTAAAAGGTGAAAGTCGGTGTGGTAA, the PBM binding z-score was 1.82.

Turning to CGTCCAAGGTCAAAGGTTAGTGAAGAGATGACGG, the PBM binding z-score was determined as 5.39.

The sequence TCTTGTAGATCAAGCAGGTTAAGGAAGCCTGAGT had a PBM binding z-score of -0.0838.

GCTCGGAGGACAAGGCCAGAGCTTTGTCCGTAGA registered a PBM binding z-score of -1.03.

Regarding CATACAGGGTCAGCTACGCCAGAGTAGGGACGGC, the PBM binding z-score worked out at 2.74.

The sequence CTCGAAAGGTTGGTTGAGGTGAGTATACGGATAA came in with a PBM binding z-score of 0.828.

On to ATACCAAGGTGATCGAGAGGTCGTTGATACTAAC, for which the PBM binding z-score stood at 3.02.

TGAATGAGGTTCTAAGATCAGGGAACGTTGCAAA yielded a PBM binding z-score of -0.428.

The sequence TCCAGTTGGTCAAAGGTCACACACTCGAAATGCG registered a PBM binding z-score of 5.31.

With CTACCAAGGTGAACAACGTCGTTGATTACTATTC, the PBM binding z-score turned out to be 0.38.

With TCATATAGGTAAAAAGGTGAAAGTCCGTAAGTTA, the PBM binding z-score is 1.61.

The sequence TATACAGCGTCAAAGGCCAGAGTACGAATGTCGA had a PBM binding z-score of -0.305.

Sequence GGAACGAGGGCATCCGAGTTGATAGCATGGCGAT showed a PBM binding z-score of 3.18.

Regarding GTAACGAGGGCATTCGAGTTGATAGCATGGCGAT, the PBM binding z-score amounted to 3.62.

In the case of ATCTCTAGGTAACCAAGTTCCGTGAATGCCGAAC, the PBM binding z-score was determined as 0.306.

Sequence GGAACGAGGGCATTCGAGTTGATGGCATGGCGAT had a PBM binding z-score of 3.36.

In turn, CCGACTGGGGAAAAGGTTACCATACTCAGTACGA displayed a PBM binding z-score of 0.397.

As for AGTCTAAGTTCACTAGGTAACGTAAGATTCAGCT, the PBM binding z-score came to 3.59.

Sequence TCATATAGGTAATACAGGTGTAAGTCGGCATCTA registered a PBM binding z-score of 1.17.

The sequence GCACATAGGTAATACAAGGTGAAAGTCCGATTGT yielded a PBM binding z-score of 0.394.
